# Records with an inconclusive call do not appear. Where a call stands in place of a potency, no number is given. Activity calls are given as the source filed them. The call rests on the fitted dose curve.
# Target: Retinoic acid receptor RXR-alpha (Homo sapiens) (UniProt P19793)
# Assay: qHTS assay to identify small molecule agonists of the RXR signaling pathway (AID 1159527); further: nearly all actives have a fitted effect of over 35% in size
# Settings: HEK293T RXRa-UAS-bla, beta-lactamase ratio, 16 h; series mostly up to 35.3 µM
# From the text: U.S. Tox21 Program National Center for Advancing Translational Sciences [NCATS] NIH Chemical Genomics Center [NCGC] U.S. Environmental Protection Agency [EPA] National Institutes of Environmental Health Sciences [NIEHS] National Toxicology Program [NTP] U.S. Food and Drug Administration [FDA] Tox21 Assay Overview: The Retinoid X receptor (RXR), a nuclear hormone receptor expressed in liver, spleen, placenta, epidermis, central nervous system. These receptors are able to form homo and heterodimers with other nuclear receptors and due to this heterodimerizing ability, RXR functions as master regulators producing diverse physiological effects. Three subtypes of RXR exist; alpha, beta and gamma. Retinoid X receptor alpha (RXR-alpha) has potential roles in metabolic signaling pathways, skin alopecia, dermal cysts, cardiac development, insulin sensitization etc. Therefore screening environmental chemicals on RXR-alpha signaling can be used for the studies focused on such therapeutic applications. For quantification of RXR-alpha ligands signaling, GeneBLAzer RXR alpha-UAS-bla HEK 293T (Life Technologies, Carlsbad, CA) cells containing a beta-lactamase reporter-gene under control of Retinoid X receptor-alpha response element were used to screen Tox21 10K library.
# Tox21 Assay Protocol Summary: RXR-alpha HEK 293T cells were dispensed at 2,000 cells/6 uL of assay medium containing 2% charcoal-stripped FBS using a Multidrop Combi (ThermoFisher Scientific, Waltham, MA) dispenser. The assay was performed in black wall/clear-bottom 1536-well plates (Greiner Bio-One North America Inc. Monroe, NC). 9-cis retinoic acid was used as a positive control in the agonist mode screen. After the assay plates were incubated at 37 C and 5% CO2 for 5 hr, 23 nL of compounds dissolved in DMSO, positive controls or DMSO only were transferred to the assay plate by a Pintool station (Kalypsys, San Diego, CA). The assay plates were incubated at 37 C and 5% CO2 for 16 hr. One uL of LiveBLAzer B/G FRET substrate (Life Technologies) was added using a Flying Reagent Dispenser (Aurora Discovery, San Diego, CA) and the plates were incubated at room temperature for 2 hr. Fluorescence intensity (405 nm excitation, 460/530 nm emission) was measured using an Envision plate reader (PerkinElmer, Shelton, CT).
# Retinoic acid receptor RXR-alpha (Homo sapiens), sequence (P19793 whole entry, looked up): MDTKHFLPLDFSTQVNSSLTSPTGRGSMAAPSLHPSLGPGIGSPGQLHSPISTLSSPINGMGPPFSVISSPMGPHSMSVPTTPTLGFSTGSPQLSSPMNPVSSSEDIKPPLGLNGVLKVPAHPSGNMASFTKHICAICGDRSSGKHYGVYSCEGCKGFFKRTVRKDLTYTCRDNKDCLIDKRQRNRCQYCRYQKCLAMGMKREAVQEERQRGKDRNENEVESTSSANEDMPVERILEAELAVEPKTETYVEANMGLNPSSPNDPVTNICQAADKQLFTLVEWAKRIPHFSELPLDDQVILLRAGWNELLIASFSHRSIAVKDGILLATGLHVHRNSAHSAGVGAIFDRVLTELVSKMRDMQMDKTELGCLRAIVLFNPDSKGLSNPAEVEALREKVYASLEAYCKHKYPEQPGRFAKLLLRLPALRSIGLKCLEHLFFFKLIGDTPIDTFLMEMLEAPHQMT
Compound,Potency,activation
O=C(O)COc1nn(Cc2ccccc2)c2ccccc12,inactive,
Cc1nc2c([nH]1)c(=O)n(C)c(=O)n2Cc1ccco1,inactive,
CN(C)CCCNCCCN(C)C,inactive,
CCc1cccc2c(CCO)c[nH]c12,inactive,
C[N+](C)(C)CC(O)CC(=O)[O-] (stereo not given),inactive,
CN1CCN(c2cc3c(cc2F)c(=O)c(C(=O)O)cn3-c2ccc(F)cc2)CC1,inactive,
CC(C)(O)C(=O)c1ccccc1,inactive,
O=C(CCCN1CCN(c2ccccn2)CC1)c1ccc(F)cc1,inactive,
NCCCNCCSP(=O)(O)O,,10.3% [at 6.98 µM] (inactive)
CC(C)CCCC(C)N (stereo not given),inactive,
Cc1ccc(=O)n(-c2ccccc2)c1,inactive,
CC(=O)Nc1c(I)cc(I)c(C(=O)O)c1I,inactive,
CC(C)NC(=O)NC(C)C,inactive,
C=C(C)CS(=O)(=O)O,inactive,
FC(F)OC(Cl)C(F)(F)F (stereo not given),inactive,
O=c1cc(CO)occ1O,inactive,
Cc1cccn2c(=O)c(-c3nnn[nH]3)cnc12,inactive,
O=C(O)Cc1ccc(CCNS(=O)(=O)c2ccc(Cl)cc2)cc1,inactive,
CN1CC(=O)NC1=N,inactive,
O=C1NC(=O)[C@@]2(CCOc3ccc(F)cc32)N1,inactive,

Compound,Potency,activation
CC(=O)OCC(=O)[C@@]1(O)CCC2C3CCC4=CC(=O)CC[C@]4(C)C3[C@@H](O)C[C@@]21C (stereo not given in full),inactive,
CCCCCSCCCCC,inactive,
N=C(N)c1ccc2cc(OC(=O)c3ccc(N=C(N)N)cc3)ccc2c1,inactive,
CCC=O,inactive,
NS(=O)(=O)c1cc(C(=O)NN2C[C@H]3[C@H]4CCC(C4)[C@H]3C2)ccc1Cl,inactive,
CCOC(=O)C(=O)OCC,inactive,
CO[C@]12C[C@@H](COC(=O)c3cncc(Br)c3)CN(C)[C@@H]1Cc1cn(C)c3cccc2c13,inactive,
Cc1cc(O)cc2c1O[C@](C)(CCC[C@H](C)CCC[C@H](C)CCCC(C)C)CC2,inactive,
Cc1sccc1Br,inactive,
C1CN(CCOCCN2CCOCC2)CCO1,inactive,
CCOc1ccc(C(=O)OCCN(CC)CC)cc1,inactive,
CCCCCCCCCCCCN(CCCCCCCCCCCC)CCCCCCCCCCCC,inactive,
CCSC(=O)N(CC(C)C)CC(C)C,inactive,
CCC(=O)OC(C)c1ccccc1 (stereo not given),inactive,
CC1(C)CO[C@@H](CC(=O)O)CN1,inactive,
OCCCC1CCCCC1,inactive,
Cc1c(NC(C)C)c(=O)n(-c2ccccc2)n1C,inactive,
CC(C)(CC(=O)O)C(=O)O,inactive,
C=CCS(=O)(=O)O,inactive,
COC(=O)c1cc(C(=O)OC)cc(S(=O)(=O)O)c1,inactive,

# From PubChem BioAssay (Tox21)
